# Assay results as given in PubChem BioAssay (NCI).
# About 83,000 compounds went through this panel and 20% of them were active in at least one assay; those are over-represented in the sample as a whole.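 The test compound was applied at a single concentration to cells in 96-well plates for 48 hours, and percent growth was recorded.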 Values without a mark were called inactive. Calls of active or inactive are those of the source. Rule for the calls: active = growth percent below 10; inactive = the rest.
# Experiments:
# Assay in all cases: NCI-60 one-dose screen, 48 h (100 = growth as untreated, 0 = no growth, -100 = all killed)
# Details in all cases: 10 µM unless noted
# [1] = system: SR leukemia
# [2] = system: OVCAR-8 ovarian
# [3] = system: OVCAR-5 ovarian
# [4] = system: OVCAR-4 ovarian
# [5] = system: SK-OV-3 ovarian
# [6] = system: IGROV1 ovarian
# [7] = system: OVCAR-3 ovarian
# [8] = system: HS 578T breast
# [9] = system: NCI/ADR-RES ovarian
# [10] = system: T-47D breast
# [11] = system: BT-549 breast
# [12] = system: MDA-MB-435 melanoma
# [13] = system: SW-620 colon
# [14] = system: MCF7 breast
# [15] = system: HCT-116 colon
# [16] = system: HCC-2998 colon
# [17] = system: KM12 colon
SMILES,growth [1],growth [2],growth [3],growth [4],growth [5],growth [6],growth [7],growth [8],growth [9],growth [10],growth [11],growth [12],growth [13],growth [14],growth [15],growth [16],growth [17]
CN1C(=O)N(C)C2C1NN=c1s/c(=C\c3ccc(Br)cc3)c(=O)n12 (configuration not stated),13.5%,33.7%,56.8%,61.6%,29.5%,48.1%,0.921% (active),11.6%,17%,28.7%,50.8%,-50.4% (active),20%,13.4%,25%,53%,23.3%
O=C(Nc1ccccc1)c1cc2ccccc2s1,82.1%,96.9%,81.7%,60%,99.4%,87.3%,105%,98.5%,94.4%,38.1%,95.9%,109%,101%,46.8%,75.8%,48.9%,29.8%
CCCCOc1nc2ccc(C)cc2cc1/C=C/C(=O)/C=C(O)/C=C/c1cc2cc(C)ccc2nc1OCCCC,95.9%,100%,102%,116%,89.9%,109%,113%,100%,96.8%,89.2%,90.8%,107%,107%,100%,87.6%,108%,102%
COc1ccc(-n2c(COc3ccc(F)cc3)n[nH]c2=S)cc1,120%,112%,110%,105%,109%,96.4%,103%,108%,103%,101%,181%,105%,104%,107%,101%,113%,110%
Fc1ccc(-c2cnc3nonc3n2)c(F)c1,74.5%,102%,96.8%,93.3%,92.1%,108%,81.5%,98.1%,104%,80.8%,91.6%,84.4%,97%,85%,96.9%,93.5%,82.9%
CCCCSc1ncnc2c1ncn2C1CCCCO1 (configuration not stated),90.5%,105%,99.1%,108%,106%,106%,109%,110%,102%,104%,107%,115%,107%,91.5%,100%,,108%
c1csc(-c2cnc3nonc3n2)c1,39.3%,79.2%,107%,89.5%,92.7%,76.9%,84.2%,92.5%,95%,,87.3%,98.6%,99.7%,61.3%,66.6%,112%,91.5%
C=CCOC(=O)C1=C(C)NC2=C(C(=O)CC(C)(C)C2)C1c1ccc(OC)cc1 (configuration not stated),98.8%,93%,107%,110%,82.1%,105%,107%,90.6%,103%,99%,94.1%,,,97.4%,88.8%,116%,94.8%
C/C(=N\Nc1ccc([N+](=O)[O-])cn1)c1ccc(N)cc1,21.8%,109%,98.2%,100%,115%,93.5%,101%,109%,115%,103%,100%,96.5%,112%,85%,,102%,95.5%
NC(=S)N1N=C(c2ccc(Cl)cc2)CC1c1cc2ccccc2[nH]c1=O (configuration not stated),82.4%,111%,108%,100%,104%,101%,119%,112%,108%,89.2%,,104%,,95.5%,103%,111%,114%
O=C(O)C(CCc1ccccc1)NCc1ccccc1 (configuration not stated),106%,106%,93.5%,78.5%,98.5%,101%,100%,99.4%,93.7%,96.3%,47.4%,,102%,95.3%,90.7%,97.2%,100%
CC(C)c1nc2ccccc2n1CC(=O)N/N=C/c1cccc(O)c1,89.7%,92.6%,108%,104%,93.2%,118%,109%,98.3%,109%,103%,99.7%,,93.6%,105%,87%,104%,103%
OC(CCCCCCCCC(O)CN1CCc2ccccc2C1)CN1CCc2ccccc2C1 (configuration not stated),104%,104%,102%,96.2%,105%,95.1%,107%,108%,98.1%,99.6%,101%,99.8%,104%,95.9%,,102%,106%
Clc1ccc(-c2cnc3nonc3n2)s1,38.4%,67.3%,91.5%,89.9%,98.1%,71.3%,23.1%,90.3%,98.5%,58.4%,,-10.6% (active),82.6%,38.7%,67%,109%,77.1%
O=C(NCCN1CCCC1)n1cc(-c2ccncc2)c(-c2cc(O)cc(Cl)c2)n1,49.6%,77.8%,113%,118%,86.1%,109%,116%,99.6%,101%,98%,111%,57.3%,115%,,75.3%,122%,108%
CCN1C(=O)N(CC)C2C1NN=c1s/c(=C\c3ccc(Br)cc3)c(=O)n12 (configuration not stated),14%,2.86% (active),35.1%,65.7%,16.1%,13.3%,3.78% (active),54%,5.64% (active),54.3%,18.2%,-13.6% (active),23.1%,1.61% (active),5.14% (active),10.2%,6.77% (active)
O=C1CCCN1C1CCN2CCCc3cccc1c32 (configuration not stated),83.5%,103%,99.9%,105%,110%,98.5%,121%,112%,108%,94.1%,134%,,108%,96.9%,,105%,109%
Cc1cccc(/C=N/n2c(-c3ccc(Cl)cc3)nc3c(Br)cc(Br)cc3c2=O)c1,73.1%,32.5%,50.2%,-3.16% (active),39.5%,31.9%,38.2%,65.1%,30.5%,44.4%,88%,66%,,36.7%,22.2%,55.6%,52.4%
O=[N+]([O-])c1ccc(N/N=C\c2ccc(O)cc2O)nc1,15.3%,25.4%,57.9%,40%,25.8%,28.7%,74.8%,90.8%,20.6%,38.5%,38%,,56.4%,27.4%,21.3%,10.6%,29.2%
